Here are results for nine molecules from ChEMBL document CHEMBL1961873, “Compounds: GSK PKIS; Assays: Nanosyn kinase panel” (2012).

Assay [1] addresses Serine/threonine-protein kinase 26 (Homo sapiens) (UniProt Q9P289). The note with it: at 1 µM.
For assay [2], the target named is Serine/threonine-protein kinase PAK 1 (Homo sapiens) (UniProt Q13153). Conditions: at 0.1 µM.
Assay [3] shares this target. Conditions: at 1 µM.
Assay [4] addresses Serine/threonine-protein kinase PAK 2 (Homo sapiens) (UniProt Q13177). Conditions: at 0.1 µM.
For assay [5] the target is unchanged. The note with it: at 1 µM.
In assay [6] the target is Serine/threonine-protein kinase PAK 3 (Homo sapiens) (UniProt O75914). Conditions: at 0.1 µM.
Assay [7] has the same target. Conditions: at 1 µM.
Assay [8] addresses Serine/threonine-protein kinase PAK 5 (Homo sapiens) (UniProt Q9P286). The note with it: at 0.1 µM.
The target is the same in assay [9]. The note with it: at 1 µM.
Assay [10] has as its target Serine/threonine-protein kinase PAK 6 (Homo sapiens) (UniProt Q9NQU5). Conditions: at 0.1 µM.
Assay [11] shares this target. The note with it: at 1 µM.
Assay [12] relates to Tyrosine-protein kinase ABL1 (Homo sapiens), P00519 [E255K]. Conditions: at 0.1 µM.
Assay [13] has the same test system. Conditions: at 1 µM.
The test system of assay [14] is Tyrosine-protein kinase ABL1 (Homo sapiens), P00519 [H396P]. Conditions: at 0.1 µM.
The test system is the same in assay [15]. The note with it: at 1 µM.
In assay [16] the test system is Tyrosine-protein kinase ABL1 (Homo sapiens), P00519 [M351T]. Conditions: at 0.1 µM.
Assay [17] has the same test system. Conditions: at 1 µM.
Assay [18] deals with Tyrosine-protein kinase ABL1 (Homo sapiens), P00519 [Q252H]. The note with it: at 0.1 µM.
The test system is the same in assay [19]. Conditions: at 1 µM.
Assay [20] relates to Tyrosine-protein kinase ABL1 (Homo sapiens), P00519 [T315I]. The note with it: at 0.1 µM.

Chain of Serine/threonine-protein kinase PAK 3 (Homo sapiens) (O75914 whole entry, looked up): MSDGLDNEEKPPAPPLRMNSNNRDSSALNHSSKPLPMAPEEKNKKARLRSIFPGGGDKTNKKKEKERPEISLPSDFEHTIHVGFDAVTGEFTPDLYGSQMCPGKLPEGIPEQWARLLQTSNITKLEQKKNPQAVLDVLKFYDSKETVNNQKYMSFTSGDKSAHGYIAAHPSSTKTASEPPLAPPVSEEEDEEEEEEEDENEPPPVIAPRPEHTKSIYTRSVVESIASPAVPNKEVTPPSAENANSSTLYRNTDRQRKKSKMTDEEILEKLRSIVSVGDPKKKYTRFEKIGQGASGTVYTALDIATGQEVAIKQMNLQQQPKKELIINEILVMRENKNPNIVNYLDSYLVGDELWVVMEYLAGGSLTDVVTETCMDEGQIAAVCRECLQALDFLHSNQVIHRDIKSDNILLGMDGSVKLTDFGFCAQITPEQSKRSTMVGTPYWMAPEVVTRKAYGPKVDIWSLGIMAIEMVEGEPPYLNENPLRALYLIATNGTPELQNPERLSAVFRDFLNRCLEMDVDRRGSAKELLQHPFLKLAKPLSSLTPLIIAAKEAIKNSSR
Chain of Serine/threonine-protein kinase 26 (Homo sapiens) (Q9P289 2-416 limits assumed): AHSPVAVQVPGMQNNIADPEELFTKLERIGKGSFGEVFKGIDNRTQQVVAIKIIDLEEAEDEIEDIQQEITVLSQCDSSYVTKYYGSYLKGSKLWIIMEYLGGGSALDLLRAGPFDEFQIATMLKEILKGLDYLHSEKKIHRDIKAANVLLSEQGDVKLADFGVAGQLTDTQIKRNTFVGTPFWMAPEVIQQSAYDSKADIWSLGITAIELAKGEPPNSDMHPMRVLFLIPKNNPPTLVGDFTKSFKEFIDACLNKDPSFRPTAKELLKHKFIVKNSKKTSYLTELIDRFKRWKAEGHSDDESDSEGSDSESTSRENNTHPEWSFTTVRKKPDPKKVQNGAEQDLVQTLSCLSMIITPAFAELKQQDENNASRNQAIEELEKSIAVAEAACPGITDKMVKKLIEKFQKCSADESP
Chain of Serine/threonine-protein kinase PAK 5 (Homo sapiens) (Q9P286 whole entry, looked up): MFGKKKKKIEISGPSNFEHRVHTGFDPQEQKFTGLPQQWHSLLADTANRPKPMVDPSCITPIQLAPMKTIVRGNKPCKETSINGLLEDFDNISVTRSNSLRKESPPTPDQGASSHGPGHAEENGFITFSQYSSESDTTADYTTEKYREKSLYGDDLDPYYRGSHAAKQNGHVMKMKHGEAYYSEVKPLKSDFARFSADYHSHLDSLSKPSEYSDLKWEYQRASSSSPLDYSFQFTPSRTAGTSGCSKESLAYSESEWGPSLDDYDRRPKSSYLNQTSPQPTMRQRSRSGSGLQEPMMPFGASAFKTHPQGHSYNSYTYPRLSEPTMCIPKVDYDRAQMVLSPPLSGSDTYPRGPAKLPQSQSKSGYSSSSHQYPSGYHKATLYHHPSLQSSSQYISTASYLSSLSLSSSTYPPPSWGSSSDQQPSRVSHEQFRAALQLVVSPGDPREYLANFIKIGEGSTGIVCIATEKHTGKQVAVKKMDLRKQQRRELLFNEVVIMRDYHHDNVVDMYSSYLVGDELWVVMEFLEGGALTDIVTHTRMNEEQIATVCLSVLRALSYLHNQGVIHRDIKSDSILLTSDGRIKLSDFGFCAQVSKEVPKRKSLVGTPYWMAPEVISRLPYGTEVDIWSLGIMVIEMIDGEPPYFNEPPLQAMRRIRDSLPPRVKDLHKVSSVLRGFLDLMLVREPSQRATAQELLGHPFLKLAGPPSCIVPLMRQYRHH
Chain of Serine/threonine-protein kinase PAK 2 (Homo sapiens) (Q13177 whole entry): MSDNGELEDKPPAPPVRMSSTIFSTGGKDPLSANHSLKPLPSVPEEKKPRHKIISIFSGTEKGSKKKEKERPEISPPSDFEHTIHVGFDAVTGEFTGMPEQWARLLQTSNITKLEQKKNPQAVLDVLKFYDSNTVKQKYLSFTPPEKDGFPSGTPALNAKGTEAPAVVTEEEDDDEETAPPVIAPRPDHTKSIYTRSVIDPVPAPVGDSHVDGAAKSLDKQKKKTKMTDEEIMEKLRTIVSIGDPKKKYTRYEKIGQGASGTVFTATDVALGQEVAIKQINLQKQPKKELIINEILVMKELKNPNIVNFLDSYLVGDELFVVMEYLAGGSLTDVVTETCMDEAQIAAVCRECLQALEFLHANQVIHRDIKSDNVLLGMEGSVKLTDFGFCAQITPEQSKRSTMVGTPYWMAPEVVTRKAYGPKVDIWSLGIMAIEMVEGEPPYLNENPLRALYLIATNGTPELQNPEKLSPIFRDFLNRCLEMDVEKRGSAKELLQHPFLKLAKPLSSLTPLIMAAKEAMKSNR
Chain of Serine/threonine-protein kinase PAK 6 (Homo sapiens) (Q9NQU5 whole entry, looked up): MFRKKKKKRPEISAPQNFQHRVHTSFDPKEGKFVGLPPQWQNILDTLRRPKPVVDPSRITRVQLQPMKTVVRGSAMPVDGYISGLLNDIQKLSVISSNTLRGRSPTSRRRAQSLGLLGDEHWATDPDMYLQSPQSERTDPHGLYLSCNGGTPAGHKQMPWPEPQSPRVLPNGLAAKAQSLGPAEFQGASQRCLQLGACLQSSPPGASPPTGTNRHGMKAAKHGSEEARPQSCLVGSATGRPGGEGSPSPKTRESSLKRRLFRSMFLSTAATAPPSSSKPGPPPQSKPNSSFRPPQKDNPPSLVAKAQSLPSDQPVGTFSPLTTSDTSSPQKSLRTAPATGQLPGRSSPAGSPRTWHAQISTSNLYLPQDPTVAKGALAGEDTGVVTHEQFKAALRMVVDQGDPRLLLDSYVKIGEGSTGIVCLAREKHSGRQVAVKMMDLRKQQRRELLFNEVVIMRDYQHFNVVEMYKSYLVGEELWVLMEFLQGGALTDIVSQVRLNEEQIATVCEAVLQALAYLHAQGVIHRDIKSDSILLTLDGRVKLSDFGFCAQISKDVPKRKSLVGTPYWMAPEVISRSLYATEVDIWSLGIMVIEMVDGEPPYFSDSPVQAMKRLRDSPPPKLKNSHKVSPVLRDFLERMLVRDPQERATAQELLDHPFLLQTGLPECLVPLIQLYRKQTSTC
Chain of Serine/threonine-protein kinase PAK 1 (Homo sapiens) (Q13153 whole entry): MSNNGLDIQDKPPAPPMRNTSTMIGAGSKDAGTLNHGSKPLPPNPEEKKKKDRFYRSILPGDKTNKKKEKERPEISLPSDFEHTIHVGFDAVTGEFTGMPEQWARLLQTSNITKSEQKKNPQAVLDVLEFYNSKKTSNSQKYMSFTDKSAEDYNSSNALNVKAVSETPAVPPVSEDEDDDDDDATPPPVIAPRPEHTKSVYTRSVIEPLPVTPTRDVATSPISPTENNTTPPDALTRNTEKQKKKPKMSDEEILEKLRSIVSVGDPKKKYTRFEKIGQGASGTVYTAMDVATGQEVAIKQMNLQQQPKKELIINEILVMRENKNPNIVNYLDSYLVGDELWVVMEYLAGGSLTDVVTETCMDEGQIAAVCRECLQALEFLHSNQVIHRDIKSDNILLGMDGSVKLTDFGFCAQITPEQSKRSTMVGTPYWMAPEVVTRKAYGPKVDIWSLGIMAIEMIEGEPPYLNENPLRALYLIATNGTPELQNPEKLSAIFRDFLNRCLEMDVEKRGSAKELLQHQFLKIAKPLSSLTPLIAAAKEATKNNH

Usually inhibition stands for the change of the read-out against control, counted positive when it falls. Consider `Cc1ccc(C(=O)NC2CC2)cc1-c1ccc2[nH]ncc2c1`, for which the inhibition was -0.24% in assay [1]; -0.61% in assay [2]; -2.6% in assay [3]; -3.3% in assay [4]; -4.55% in [5]; -4.8% in [6]. The inhibition in [7] was -3.91%; in assay [8] it was -4.55%; in assay [9], -2.43%; in assay [10], 1.46%; in [11] it was -8.86%; in [12], -0.87%. The inhibition in [13] is -0.81%; in [14], -1.68%; in [15], 1.02%; in assay [16] it was 1.39%; in [17] it was 2.89%; in [18], -1.32%. Further, the inhibition in [19] is 2.09%; in [20], -2.71%.
As for `NC(=O)c1sc(-n2cnc3ccccc32)cc1OCc1ccccc1Br`, the inhibition in [1] was -2.12%; in [2], 6.29%; in assay [3] it was 10%; in assay [4] it was 1.42%; in [5], 2.45%; in assay [6], 4.83%. Besides, the inhibition in [7] is 5.89%; in assay [8], 2.59%; in assay [9], 5.06%; in assay [11], -4.72%; in [12] it was 2.67%; in assay [13] it was 4%. For the same molecule, the inhibition in assay [14] is 4.21%; in assay [15], 6.63%; in assay [16] it was 0.66%; in assay [17] it was 3.16%; in [18], 3.16%; in assay [19], 4.86%. Further, the inhibition in assay [20] turned out to be 3.2%.
As for `Nc1nccc(-c2c(-c3ccc(F)cc3)nn3cc(C(F)(F)F)ccc23)n1`, the inhibition in assay [1] was 0.4%; in [2], 0.65%; in assay [3], 2.14%; in assay [4], -2.44%; in assay [5], -1.84%; in assay [6], -0.02%. For the same molecule, the inhibition in assay [7] is -0.21%; in assay [9] it was -2.91%; in assay [10] it was 3.48%; in assay [11], 5.02%; in assay [12] it was -2.06%; in [13], -1.18%. In addition, the inhibition in [14] was 0.65%; in assay [15], -0.33%; in assay [16], 1.15%; in [17], 1.14%; in [18] it was 1.06%; in [19], 0.27%. Also, the inhibition in assay [20] was 0.42%.
In the case of `COc1cc(/C=N/Nc2ncnc3c2cnn3C(C)C)ccc1O`, the inhibition in assay [1] was 3.49%; in assay [2], 3.62%; in assay [3] it was 2.53%; in assay [4], -0.56%; in assay [5] it was -0.45%; in [6], -3.86%. In addition, the inhibition in assay [7] is 1.26%; in assay [9], 4.69%; in assay [10] it was -0.32%; in assay [12], 21.7%; in assay [13], 71%; in assay [14], 34.7%. Moreover, the inhibition in [15] amounted to 80.7%; in assay [16] it was 34.7%; in [17], 80.5%; in [18] it was 35.4%; in assay [19] it was 81.6%; in assay [20], 9.92%.
As for `CCS(=O)(=O)c1ccc(OC)c(Nc2nccc(N(C)c3ccc4c(C)n[nH]c4c3)n2)c1`, the inhibition is 0.16% in assay [1]; 3.86% in [2]; 6.28% in assay [3]; 1.58% in [4]; 1.86% in assay [5]; 5.97% in [6]. Also, the inhibition in assay [7] was 5.09%; in assay [8], 1.92%; in [9], 0.85%; in assay [11] it was -6.63%; in assay [12], 50.5%; in [13], 88.7%. The inhibition in assay [14] was found to be 61.1%; in assay [15] it was 90.5%; in [16] it was 54%; in assay [17], 88.3%; in [18], 57.7%; in assay [19] it was 89.6%. Also, in [20], the inhibition came out at 3.83%.
Turning to `NS(=O)(=O)c1ccc(-c2cc3ccncc3cc2OCc2ccccc2)cc1`, the inhibition in [1] was determined as 0.38%; in [2], 5.31%; in [3], 6.13%; in [4] it was 1.08%; in assay [5], 0.46%; in assay [6], 3.48%. Further, the inhibition is 4.21% in assay [7]; 1.12% in [8]; -3.7% in [9]; 4.76% in [11]; 2.82% in assay [12]; 3.92% in assay [13]. For the same molecule, the inhibition in assay [14] came out at 4.66%; in [15], 6.67%; in assay [16] it was 3.16%; in assay [17] it was 4.42%; in [18] it was 4.84%; in assay [19], 4.61%. For the same molecule, the inhibition in [20] was found to be 1.65%.
As to `CCn1c(-c2nonc2N)nc2c(C#CC(C)(C)O)nc(OCCNC)cc21`, the inhibition in assay [1] was -1.03%; in assay [2] it was 8.56%; in assay [3], 5.49%; in [4], 1.23%; in assay [5], 2.27%; in assay [6] it was 3.16%. Moreover, the inhibition in [7] worked out at 5.05%; in [8], 3.8%; in assay [9], 12.5%; in assay [11] it was 1.16%; in [12], 2.13%; in [13] it was 2.96%. Also, the inhibition in [14] was determined as 3.72%; in assay [15], 4.85%; in [16] it was 1.62%; in [17], 3.61%; in assay [18], 3.81%; in assay [19], 4.6%. Further, in [20], the inhibition came out at 1.77%.
Consider `Oc1cccc(-c2nc(-c3ccccc3)[nH]c2-c2ccncc2)c1`, for which the inhibition was determined as 4.67% in assay [1]; 6.65% in assay [2]; 6.51% in [3]; 2.18% in [4]; 1.52% in [5]; 3.47% in assay [6]. Besides, the inhibition in assay [7] was 3.48%; in assay [8], 11.4%; in assay [9], 15.7%; in assay [11] it was 2.02%; in [12], 6.54%; in [13], 26.7%. The inhibition in assay [14] was found to be 9.87%; in assay [15] it was 36.6%; in [16] it was 8.39%; in assay [17] it was 31.3%; in assay [18] it was 7.9%; in assay [19], 27%. In addition, in [20], the inhibition was found to be 3.52%.
As to `CN(C)C(=O)O[C@@H]1CN[C@@H](C#Cc2cc3ncnc(Nc4ccc(OCc5cccc(F)c5)c(Cl)c4)c3s2)C1`, the inhibition is 0.17% in assay [1]; 1.48% in assay [2]; 2.04% in [3]; 0.43% in assay [4]; -0.42% in assay [5]; 0.58% in [6]. For the same molecule, the inhibition in assay [7] is -0.38%; in [8], -5.8%; in [10] it was 2.87%; in [11] it was -6.9%; in [12], -0.68%; in assay [13] it was 2.16%. Moreover, the inhibition in [14] was -0.68%; in assay [15], -1.23%; in assay [16], -1.17%; in assay [17], 0.01%; in assay [18] it was 2.52%; in assay [19], 2.17%. Besides, the inhibition in assay [20] was -0.5%.
